Assay results from the supplement of paper PMC6555819.

Experiments:
Assay in all cases: PBM binding z-score (relative to random genomic background probes); higher = stronger binding; sequences stand for … in GC…GCGATTGACAGCGTAGAATGAAGG
[1] = system: FXR:RXRa (NR concentration 270 nM, RXRa partner concentration 90 nM)
Summary of the method: (§1)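 Binding buffer was PBS pH 7.4 with 2% milk, 0.02% Triton X-100, 1 mM DTT, 0.2 mg/mL BSA and 0.4 mg/ml salmon testes DNA. In it, ligand-free nuclear receptor dimers were incubated 1 h on custom Agilent 4×180K protein-binding microarrays carrying double-stranded probes. Antibodies against each partner (one per run) detected binding, and z-scores were calculated against random background probes after regression normalization of scanned fluorescence.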

[2] = system: LXRa:RXRa (NR concentration 270 nM, RXRa partner concentration 90 nM)
Summary of the method: as §1

[3] = system: LXRa homodimer (NR concentration 270 nM)
Summary of the method: as §1

[4] = system: LXRb:RXRa (NR concentration 270 nM, RXRa partner concentration 90 nM)
Summary of the method: as §1

[5] = system: LXRb homodimer (NR concentration 270 nM)
Summary of the method: as §1

[6] = system: PPARa:RXRa (NR concentration 270 nM, RXRa partner concentration 90 nM)
Summary of the method: as §1

[7] = system: PPARg:RXRa (NR concentration 180 nM, RXRa partner concentration 90 nM)
Summary of the method: as §1

[8] = system: PPARg:RXRa 270nM:90nM, anti-RXR (NR concentration 270 nM, RXRa partner concentration 90 nM)
Summary of the method: as §1

[9] = system: PPARg:RXRa 30nM:10nM, anti-RXR (NR concentration 30 nM, RXRa partner concentration 10 nM)
Summary of the method: as §1

[10] = system: PPARg:RXRa 90nM:30nM, anti-RXR (NR concentration 90 nM, RXRa partner concentration 30 nM)
Summary of the method: as §1

[11] = system: PPARg:RXRa DBDmut IVT, anti-RXR (DBD mutation: RXRa K156A/R161A, NR concentration 270 nM, RXRa partner concentration 90 nM)
Summary of the method: as §1

[12] = system: PPARg:RXRa IVT, anti-PPARg (NR concentration 270 nM, RXRa partner concentration 90 nM)
Summary of the method: as §1

[13] = system: PPARg DBDmut:RXRa IVT, anti-PPARg (DBD mutation: PPARg1 K132A/R137A, NR concentration 270 nM, RXRa partner concentration 90 nM)
Summary of the method: as §1

[14] = system: PPARg DBDmut IVT, anti-PPARg (DBD mutation: PPARg1 K132A/R137A, NR concentration 270 nM)
Summary of the method: as §1

[15] = system: PPARg homodimer (NR concentration 180 nM)
Summary of the method: as §1

[16] = system: PXR:RXRa (NR concentration 270 nM, RXRa partner concentration 90 nM)
Summary of the method: as §1

[17] = system: PXR homodimer (NR concentration 270 nM)
Summary of the method: as §1

[18] = system: RARa:RXR (NR concentration 270 nM, RXRa partner concentration 90 nM)
Summary of the method: as §1

[19] = system: RARa homodimer (NR concentration 270 nM)
Summary of the method: as §1

[20] = system: RARb:RXRa (NR concentration 270 nM, RXRa partner concentration 90 nM)
Summary of the method: as §1

Sequence	PBM binding z-score [1]	PBM binding z-score [2]	PBM binding z-score [3]	PBM binding z-score [4]	PBM binding z-score [5]	PBM binding z-score [6]	PBM binding z-score [7]	PBM binding z-score [8]	PBM binding z-score [9]	PBM binding z-score [10]	PBM binding z-score [11]	PBM binding z-score [12]	PBM binding z-score [13]	PBM binding z-score [14]	PBM binding z-score [15]	PBM binding z-score [16]	PBM binding z-score [17]	PBM binding z-score [18]	PBM binding z-score [19]	PBM binding z-score [20]
AGAACGACGGCACGCTGAGTTGATAGCAGAGTAG	-0.194	-0.427	-0.906	-0.149	-1.06	-0.667	0.557	-0.503	-0.345	-0.753	-0.407	-0.737	-0.755	-1.05	-0.628	-0.462	0.0818	-0.447	-0.252	-0.524
AGAATGAGGTTATACGTAGATCAGTGAAGAAAGT	1.96	1.82	0.00702	1.51	0.326	2.96	1.92	2.13	0.914	1.38	3.57	2.11	1.37	1.44	0.559	1.15	0.463	1.56	0.81	1.39
ACTATTAGTCGACTTAGGGCAACCGATACGACGC	-0.365	-0.211	-0.355	-0.374	0.47	-0.446	0.825	0.138	0.0617	0.0451	0.19	0.646	0.629	1.12	-0.309	-0.188	-0.351	0.128	-0.494	0.711
CATACAGGGTCAGCTAGGCCAGAGAAGGGACGGC	4.68	2.97	-0.0685	2.27	0.339	4.4	3.38	3.06	0.62	1.82	1.21	2.58	0.932	-0.117	1.9	2.24	0.0894	3.29	0.36	4.16
CCGAGGAGGTTATGGGGCATTCAGGCAACGGTGA	1.52	1.44	0.15	1.86	-0.173	2.84	1.66	2.11	0.0714	1.39	0.461	1.61	-0.326	-0.847	1.13	0.815	-0.214	1.43	-0.195	1.73
ATCTCTAGGTAAAGATAGTTCTGTGAATGCAAAT	0.34	0.239	-0.054	0.231	0.796	0.344	0.505	0.243	0.378	0.389	2.5	1.5	0.815	1.19	0.736	0.067	0.184	0.347	0.978	0.117
CTCAAAAGGTCGTGCTCAGGTGAGTATACCAAAC	5.46	4.03	0.165	3.42	0.129	4.98	3.14	3.85	0.896	2.75	1.02	2.03	0.582	0.851	1.51	3.24	0.288	4.2	0.127	4.03
